proKLK7 act = activators of human kallikrein-7 zymogen; 370,000 tested, 0.9% active; purified proKLK7, EDANS-DABCYL substrate fluorescence; 100% is mature enzyme control, 0% vehicle; activation, % at 7 µM;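 active means activation above the mean of all tested compounds plus 3 SD, computed per campaign excluding outliers beyond control limits, cut at about 13% in these data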
ADAM10 inh = ADAM10 inhibition, QFRET primary screen; O14672; 370,000 tested, 0.62% active; recombinant ADAM10, EDANS/DABCYL FRET peptide cleavage, 3 h; AID 720582; inhibition, % at 7 µM;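 active means inhibition above a per-campaign cutoff equal to the mean of compounds falling between control-based bounds plus 3 SD, cut at about 20% in these data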;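 further: 0% = DMSO wells while the 100% control is not disclosed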
PLC-gamma1 inh = PLC-gamma1 (human) inhibition, primary screen. P19174. purified PLC-gamma1, fluorogenic substrate, fluorescence. 370,000 tested, 0.84% active. AID 720700. inhibition, % at 12.2 µM
PLCb3 inh = PLC-beta3 (human) inhibition, primary screen | inhibition, % at 12.2 µM | Q01970 | 370,000 tested, 0.18% active | AID 720704 | Purified PLC-beta3, fluorogenic substrate, fluorescence; in the data active means inhibition above about 11%;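 further: 0% = median of compound wells on plate and 100% = full blocker control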
Target sequence (Q01970 whole entry, looked up): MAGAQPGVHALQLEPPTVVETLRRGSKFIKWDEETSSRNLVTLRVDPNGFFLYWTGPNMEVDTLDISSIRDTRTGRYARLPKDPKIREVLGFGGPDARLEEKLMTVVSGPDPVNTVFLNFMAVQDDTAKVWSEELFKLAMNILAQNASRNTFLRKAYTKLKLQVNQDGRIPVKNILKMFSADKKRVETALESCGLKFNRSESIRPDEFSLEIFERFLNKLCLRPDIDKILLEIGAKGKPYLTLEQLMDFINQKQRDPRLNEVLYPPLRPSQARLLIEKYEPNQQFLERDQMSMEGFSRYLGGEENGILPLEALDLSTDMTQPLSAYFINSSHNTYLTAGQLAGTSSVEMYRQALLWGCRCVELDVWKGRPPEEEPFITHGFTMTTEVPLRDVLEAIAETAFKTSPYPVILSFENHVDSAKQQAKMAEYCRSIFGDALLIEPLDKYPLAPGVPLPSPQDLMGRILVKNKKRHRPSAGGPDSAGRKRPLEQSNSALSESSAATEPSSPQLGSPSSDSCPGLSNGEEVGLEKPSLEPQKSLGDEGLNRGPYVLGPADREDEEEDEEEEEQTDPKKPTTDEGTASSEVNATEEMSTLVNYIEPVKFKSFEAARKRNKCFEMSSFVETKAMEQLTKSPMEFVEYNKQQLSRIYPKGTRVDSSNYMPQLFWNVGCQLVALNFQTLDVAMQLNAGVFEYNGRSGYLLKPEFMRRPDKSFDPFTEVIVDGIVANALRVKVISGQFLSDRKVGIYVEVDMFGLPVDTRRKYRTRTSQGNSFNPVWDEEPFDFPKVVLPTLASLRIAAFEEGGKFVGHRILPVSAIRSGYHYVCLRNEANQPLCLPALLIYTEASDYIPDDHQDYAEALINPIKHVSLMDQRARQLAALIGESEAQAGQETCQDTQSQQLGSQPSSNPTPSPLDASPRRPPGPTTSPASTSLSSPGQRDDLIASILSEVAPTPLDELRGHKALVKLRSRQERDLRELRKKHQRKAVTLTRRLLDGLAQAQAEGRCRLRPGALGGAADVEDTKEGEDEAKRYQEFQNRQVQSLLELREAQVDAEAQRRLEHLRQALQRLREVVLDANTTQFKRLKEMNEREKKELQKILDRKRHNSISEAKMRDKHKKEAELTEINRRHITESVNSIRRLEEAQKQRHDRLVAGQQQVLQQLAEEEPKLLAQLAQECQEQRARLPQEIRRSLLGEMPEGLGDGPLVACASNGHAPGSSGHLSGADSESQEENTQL
ADAM17 inh = inhibits human ADAM17; P78536; recombinant ADAM17, EDANS/DABCYL FRET peptide cleavage; inhibition, % at 6.95 µM; 370,000 tested, 0.83% active;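 active means inhibition above the mean of compounds lying between control limits plus 3 SD, set per campaign, cut at about 8.5% in these data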;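 further: 0% = DMSO-only wells as the low control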
PLCgamma1 ctr = PLC-gamma1 inhibition, counter-screen for PLC-beta3 hits | shares compounds with PLC-gamma1 inh | purified PLC-gamma1, fluorogenic substrate, fluorescence | inhibition, % at 12.3 µM | 3,300 tested, 3.1% active
PLCbeta3 conf = human PLC-beta3 inhibition, confirmation; shares compounds with PLC-gamma1 inh; purified PLC-beta3, fluorogenic substrate fluorescence; inhibition, % at 12.3 µM; 3,300 tested, 1% active; AID 743261; in the data active means inhibition above about 11%
* = called active by the depositor; . = not tested or not shown. The list is not random: actives were taken first. Their share in the collection is about 2.9%. Unless noted, no stated cut-off is given here; in the data, active means inhibition above about 9.5%; inactive means the rest.

SMILES	proKLK7 act	ADAM10 inh	PLC-gamma1 inh	PLCb3 inh	ADAM17 inh	PLCgamma1 ctr	PLCbeta3 conf
O=C(Nc1nc(C2C3CC4CC(C3)CC2C4)cs1)c1cc2cc([N+](=O)[O-])ccc2oc1=O (stereo not drawn)	0	-2	14*	8	0	6	-1
O=[N+]([O-])c1ccc(NCc2ccncc2)cc1	0	9	13*	1	6	-6	-5
COc1ccccc1/C=C1/C(=O)N(c2ccccc2)N=C1C	0	5	28*	0	-3	-7	-3
CNC(=S)NNC(=O)c1sccc1OCc1ccc(Cl)cc1Cl	0	0	-2	0	-7	.	.
Cc1onc(-c2ccccc2)c1C(N)=O	0	6	-1	-3	-1	.	.
CCCNC(=O)c1cccc(Cn2nc(C)c(Br)c2C)c1	0	6	12*	8	6	-2	0
O=S1(=O)N=C2CCCCCN2C(c2ccc(Br)cc2)N1 (stereo not drawn)	0	-30	-11	-34	-10	.	.
O=C(Nc1ccc(F)cc1)Nc1ccccc1F	0	7	3	3	3	.	.
CC(C)(C)N(NC(=O)Nc1ccccc1)C(=O)c1ccccc1	0	2	13*	8	-2	-4	2
CCCC12CN3CC(C)(CN(C1)C3c1ccc3c(c1)OCO3)C2=O (stereo not drawn)	-1	-6	0	2	-4	.	.
CC(=O)N1CC(C)Oc2ccc(S(=O)(=O)Nc3ccc(Cl)cn3)cc21 (stereo not drawn)	-7	7	10*	-3	-4	-6	-4
CCN(CC)S(=O)(=O)c1cccc(-c2nnc(SCC(N)=O)n2CCc2ccccc2)c1	1	9	12*	7	8	7	4
Cc1nnc(N/N=C/c2ccco2)n1N	0	-13	1	-2	-5	.	.
O=C1C=C(NCCc2cc(Br)c(O)c(Br)c2)C(=O)c2ncccc21	1	-2	12*	6	4	7	1
COc1ccc(C2=NN(C(=O)CSc3nc(=O)n4cccc(C)c4n3)C(c3ccc(C)cc3)C2)cc1 (stereo not drawn)	2	-12	8	-9	-3	.	.
O=C(NC(=S)Nc1ccc([N+](=O)[O-])cc1)c1ccco1	0	6	13*	5	8	-3	0
O=C1[C@H](Cc2ccccc2)NCCCC[C@@H](c2ccc(Cl)cc2)N1Cc1ccccc1	0	5	16*	1	3	1	2
COc1cc(/C=C2\C(=O)N(c3ccccc3)N=C2C)ccc1Oc1ccc([N+](=O)[O-])cc1[N+](=O)[O-]	0	5	10*	4	5	2	-1
CC(C)[C@H]1CN=C2N(CCNC(=O)CCC3CCCCC3)[C@H](Cc3ccc(O)cc3)CN21	0	-2	18*	6	5	4	6
CSc1ccc(CNC(=O)C2(C)CCCN(C(C)C)C2)cc1 (stereo not drawn)	1	-14	-2	0	-4	.	.
COC(=O)C1CN(Cc2ccccc2)CCS(=O)(=O)N1Cc1ccc(C(F)(F)F)cc1 (stereo not drawn)	1	-1	-3	-2	-1	.	.
COC(=O)c1ccc(NC(=O)CN(C)S(=O)(=O)c2ccc(OC)c(C)c2)cc1	0	-6	9.6*	-1	-3	-10	-4
S=C1NC2(CCCCCC2)NN1c1ccccc1	0	10	5	8	8	.	.
N#CCSc1ccccc1NC(=O)CN1C(=O)C(=O)N(Cc2ccccc2)C1=O	0	-12	-4	-9	-1	.	.
O=[N+]([O-])c1ccc(NC(=S)NCc2ccncc2)cc1	-1	-2	3	2	-2	.	.
SMILES	proKLK7 act	ADAM10 inh	PLC-gamma1 inh	PLCb3 inh	ADAM17 inh	PLCgamma1 ctr	PLCbeta3 conf
Cc1ccc(OCC(=O)N2CC(C)CC(C)C2)c([N+](=O)[O-])n1 (stereo not drawn)	1	-8	4	0	-4	.	.
CCCN1CC(=O)N2[C@H](C[C@@]3(n4ccc5ccccc54)c4ccccc4N(S(=O)(=O)c4ccccc4)[C@@H]23)C1=O	0	6	-5	-4	4	.	.
O=C(NCc1ccc(Cl)cc1)C1C2C=CC3(CN(Cc4ccccc4)C(=O)C13)O2 (stereo not drawn)	0	3	2	2	2	.	.
CCOc1ccc2nc(N(CCCN(C)C)C(=O)c3ccc4c(c3)CCCC4)sc2c1	-1	-5	0	-10	-3	.	.
CCn1c(SCC(N)=O)nnc1-c1ccc(OC)c(OC)c1	0	9	13*	7	6	-4	-1
CCn1ncc(CN2CCC(n3nccc3NC(=O)c3ccccc3Cl)CC2)c1C	0	-9	0	1	-1	.	.
O=C1c2ccccc2C(=O)N1Cc1nc2ccccc2c(=O)n1CCCn1ccnc1	0	12	12*	7	7	-10	-1
C[N+](C)(C)c1ccc(/C=N/Nc2nc(Cl)c(C#N)c(Cl)c2Cl)cc1	-1	0	-11	-18	-4	.	.
CCOC(=O)C(NC(=O)c1ccccc1)(Nc1cccc(C)n1)C(F)(F)F (stereo not drawn)	0	5	2	1	0	.	.
CCOCCCNC(=O)C(c1ccc(C)cc1)N(Cc1ccc2c(c1)OCO2)C(=O)CNC(C)=O (stereo not drawn)	0	4	13*	0	-1	-26	-12
Cc1cc(C)cc(N(CC(=O)Nc2cc(C)ccc2C)S(=O)(=O)c2c(C)[nH]c(=O)[nH]c2=O)c1	0	2	10*	-8	6	-4	-5
CS(=O)(=O)c1cccc(C(=O)NC(c2ccccc2)c2ccccc2)c1	1	-9	0	-1	-5	.	.
CCCCCCCCN1C(=O)[C@@H](CC(=O)NCCCOCCCC)C[C@@]2(C(=O)OC)C1=C[C@H](COCc1ccccc1)O[C@@H]2C	1	6	-5	-1	3	.	.
O=C(Nc1ccc(F)cc1)Nc1cccnc1Cl	1	5	13*	-3	5	-9	-2
COc1ccccc1NS(=O)(=O)c1ccc(NN=C2CCCCC2)c([N+](=O)[O-])c1	1	16	11*	7	8	5	6
O=C(NCCO)C1(C(=O)C2CC2)CC(c2ccccn2)=NO1 (stereo not drawn)	0	-8	0	-1	-3	.	.
CCN(CC)S(=O)(=O)c1ccc(NCC2COc3ccccc3O2)c([N+](=O)[O-])c1 (stereo not drawn)	0	16	12*	-2	8	0	4
C[C@@H]1CN([C@H](C)CO)C(=O)CCCn2nncc2CO[C@H]1CN(C)Cc1cccc(C(F)(F)F)c1	0	-6	-2	2	-4	.	.
O=Cc1ccc(-c2c(-c3ccccc3)oc3c2C(OCCCCO)CCC3)o1 (stereo not drawn)	1	-67	-150	-213	-18	.	.
COc1cccc(C(=O)N(CN2CCCC2=O)c2cccc(Cl)c2)c1	0	-3	11*	6	4	-2	0
